Experimental findings from the OligoGym collection are described below.
Further: reference of the scale not given here.

The target of one assay is UST. As to the kind of experiment: pooled miR-30 sensor sort-seq; sequence = guide strand. To be noted: shRNA.
TTGTACACCACCTGGCTTGGGA had a sensor-assay potency score (higher = more potent) of -0.187. The same measure, in the same setting: next, TTGTTGTGAATGTCTGATGTGA: -0.387.

For AAATAGTTGGATAAGAACCGGT, the sensor-assay potency score (higher = more potent) is -0.125. The same measure, in the same setting: in the case of TTCAAGAATACACTCATTGATA it was -0.731; in that of TACTCGTATCTCATCCGCTGGT, -0.000159. As to TAACAGCAGCACATCTTCCAAC, the sensor-assay potency score (higher = more potent) is -0.452. The same measure, in the same setting: in the case of TTCATTTTTAGTAAGCCTGGTT it was 0.157. Sequence TTGAGGAAATGAACATGTCGAG had a sensor-assay potency score (higher = more potent) of -0.72. The same measure, in the same setting: in the case of ATCCTGTTCTTCATCGTCGATT it was -1.53. The sequence TAAAACTCGTACTCGTATCTCA registered a sensor-assay potency score (higher = more potent) of 0.226.

In the next assay the target is UTP18. The description is as above. Particulars: shRNA.
With TTTTCCGCTTAGTAGTCTCTGC, the sensor-assay potency score (higher = more potent) was -0.432. As to ATTAGCACTAAAACAAGCCTTA, the sensor-assay potency score (higher = more potent) was 0.102. As to TAGACATAAAGAACCTTGCTGT, the sensor-assay potency score (higher = more potent) was 0.607. TTCACTAGCATTTTTCATCATA had a sensor-assay potency score (higher = more potent) of -0.646. Still for that read-out and setting: next, TTCATCTTCTTCATCCACCCAA: 0.245; TTTATGAGCAAGAAGGACCCAT: 0.234. Still for that read-out and setting: next, TTTGCAACAAATCATCTTCATC: -0.536; TTAATCCATATAAACTGCCTTC: -0.603; TTTTTCATCATATCCTTCCGAA: 0.00107. The same measure, in the same setting: in the case of TTTCTTGGAGACAAGAATCTTG it was -0.491; in that of TAGTGATACAGCATTATCTAAT, -1.01. TTCATCTTCAAGATTCCTCTTG returned a sensor-assay potency score (higher = more potent) of 0.439.

The target of the next assay is UTP3. Described as above. To be noted: shRNA.
Sequence TGAAACTTTAGCCAAATCCTTC showed a sensor-assay potency score (higher = more potent) of -1.04. Same read-out and setting: in the case of TTTCGGTAGGTAACAAGCCTTT it was -1.19. On the same count and under the same terms, in the case of ATCATCTCCATTTTCGTCGGTG it was -0.329; in that of TTTCTCTTTAGCTTTTGCCTGT, 0.173. For the sequence TAAGTGTCAACAGATGACGAAT, the sensor-assay potency score (higher = more potent) was -1.16. On the same count and under the same terms, in the case of TTCGTCGTCCTCATCGTCCATA it was -0.923. In turn, TTGATAGGTAATAGCTCTCTTT had a sensor-assay potency score (higher = more potent) of -1.33. Consider TTTCACTGAAACTTTAGCCAAA, for which the sensor-assay potency score (higher = more potent) was -0.944. Still for that read-out and setting: next, TTTACGAACTTCACGAACCTGG: -0.0211; TATAGTACTTCAGTTTTGCTTT: -0.531; TATTTCTTTATAGTACTTCAGT: -0.591. Sequence TTTCTTTACAGCATCATCCTTA returned a sensor-assay potency score (higher = more potent) of 0.221.

For another assay, the target named is UTS2D. Described as above. To be noted: shRNA.
In turn, TTATTCAGTAGAGCCAGCAATA gave a sensor-assay potency score (higher = more potent) of -1.61.

TTTTAGCTTTTCCAGCTGGTTA returned a sensor-assay potency score (higher = more potent) of -0.983. In turn, ATTTGTATATTTTTTATCTGGA displayed a sensor-assay potency score (higher = more potent) of -0.591. Same read-out and setting: next, TCTTTTAGCTTTTCCAGCTGGT: 0.0536; TAAGATATGGTCGTCCATGCAC: -0.532; TTGTATATTTTTTATCTGGAAA: -1.16.
